Laboratory results published in PubChem BioAssay (NCATS).
Inconclusive results are not listed. Activity calls are given as the source filed them. Unless noted, the call rests on the fitted dose curve; in most records, active means well fitted curve in the direction sought with a large enough effect; inconclusive means small, poorly fitted or top-dose-only effect, or another doubt; inactive means no such curve, though single readings can be large; an effect the other way counts as inactive or inconclusive.

Key:
[1] = target: Glucocorticoid receptor (Homo sapiens) (UniProt P04150); test: GR-GFP Redistribution (AID 450;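 active means compounds whose dose series gives a full or clear partial fitted curve of increased nuclear translocation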; further: potency means the concentration at half of the fitted maximal effect); conditions: U2OS GR-GFP nuclear translocation, laser cytometry, 2 h
[2] = target: Glucocorticoid receptor (Homo sapiens) (UniProt P04150); test: GR-EFC Redistribution (AID 451; calls by dose curve; further: potency means the concentration at half of the fitted maximal effect); conditions: CHO-K1 GR-EFC translocation, beta-gal luminescence, 2 h
Summary of the method: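 CHO-K1 cells stably expressing nuclear-localized β-gal enzyme acceptor and GR fused C-terminally to the enzyme donor fragment; ligand-driven nuclear translocation restores β-gal by complementation. Compounds titrated up to 46 uM final, 2 h at 37 °C; luminescence read.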

[3] = target: Mitogen-activated protein kinase 10 (Mus musculus) (UniProt Q61831); test: JNK3 AlphaScreen Assay (AID 530; active means well fitted curve in either direction with a large enough effect, not every such curve was filed as active;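 further: kinase came from lysate of stimulated human HepG2 cells; signal reports phosphorylation of biotinylated GST-cJun 1-79 at Ser73 with 10 µM ATP; series mostly up to about 57 µM; on the % scale 0 is the no-effect control and ±100 the full control effect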)
Summary of the method: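 Phosphorylation of biotinylated GST-cJun(1-79) at Ser73 is measured by AlphaScreen proximity luminescence. Enzyme is JNK3 in HepG2 lysates activated with interleukin-1beta and tumor necrosis factor alpha; ATP is 10 uM final.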

[4] = target: Dual specificity protein kinase CLK4 (Homo sapiens) (UniProt Q9HAZ1); test: qHTS Assay for Inhibitors of CDC-like Kinase 4 (ADP-Glo Assay) (AID 1771); further: nearly all actives have a fitted effect of over 70% in size; further: potency means the concentration at half of the fitted maximal effect; on activity change, negative = inhibition: on the % scale 0 is the no-effect control and ±100 the full control effect
Summary of the method: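 ADP production was read by ADP-Glo luminescence after residual ATP depletion, following 1 h room-temperature reaction of 25 nM Clk4, 1 uM ATP and 100 uM RS peptide with MgCl2, EGTA, DTT and Triton X-100.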

[5] = Stat Signaling Pathway (AID 446; active means well fitted curve in either direction with a large enough effect, not every such curve was filed as active;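 further: ME-180 cervical cancer cells given 40 pM IL-6 alongside compound; SIE-controlled beta-lactamase reporter measured as 460/530 nm FRET emission ratio; on the % scale 0 is the no-effect control and ±100 the full control effect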)
Summary of the method: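 Compound effects on IL-6-induced STAT reporter activity were measured in ME-180 cells. After overnight culture, cells were co-treated with 40 pM IL-6 for 5 hrs before beta-lactamase substrate loading at room temperature.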

[6] = target: Ubiquitin carboxyl-terminal hydrolase 1 (Homo sapiens) (UniProt O94782); test: Inhibitors of USP1/UAF1: Pilot qHTS (AID 504865);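 further: rhodamine fluorescence freed from ubiquitin-rhodamine substrate followed over time; top concentration of the series differs between compounds; on the % scale 0 is the no-effect control and ±100 the full control effect; nearly all actives have a fitted effect of over 35% in size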
Summary of the method: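 1nM USP1/UAF1 + cpd, 15 min RT; start w/ Ub-Rho 150nM final; kinetic FL 480/540 nm, 6 reads q60 s. Buffer 50mM HEPES pH 7.8, 0.5mM EDTA, 1mM TCEP, 0.01% Tween-20, 0.1 mg/ml BSA.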

[7] = Viability counterscreen for antagonist of constitutive androstane receptor (CAR) against the NCATS DSHEA and TCM libraries (AID 1794837);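 further: compound exposure lasted 24 h before viability reading; 0% is about no effect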
Summary of the method: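 Cell viability, CellTiter-Fluor, Ex/Em 405/540 nm, 1 h at 37C. HepG2-CYP2B6-hCAR, 2,500 cells/well; cpds + CITCO 48 uM final (antagonist mode), 24 h, 37C/5% CO2.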

[8] = Viability counterscreen for agonist of constitutive androstane receptor (CAR) against the NCATS DSHEA and TCM libraries (AID 1794838); further: 0% is about no effect
Summary of the method: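 Viability by CellTiter-Fluor fluorescence, 405/540 nm, after 1 h at 37C. HepG2-CYP2B6-hCAR cells were exposed 24 h to test substances in presence of 0.75 uM PK11195 (final).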

[9] = target: Nuclear receptor subfamily 1 group I member 3 (Homo sapiens) (UniProt Q14994); test: Primary qHTS for agonist of constitutive androstane receptor (CAR) against the NCATS DSHEA and TCM libraries (AID 1794839);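 further: HepG2 cells expressing human CAR with a CYP2B6 reporter plus PK11195 antagonist; 0% is about no effect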
Summary of the method: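 Luminescence from ONE-Glo luciferase was the agonist read-out in HepG2-CYP2B6-hCAR cells exposed 24 h to test substances. Wells also held the CAR antagonist PK11195 at 0.75 µM final. Viability was by CellTiter-Fluor fluorescence.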

[10] = HepG2 viability counterscreen (readout 2: ATP content) against the NCATS DSHEA and TCM libraries (AID 1794840); further: 0% is about no effect
Summary of the method: (§1)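 1,000 HepG2 cells/well, 4 h attach; compounds ~24 h, 37C/5% CO2. Readout 1: GF-AFC 25 uM final, 30 min, fluorescence 380/510 nm. Readout 2: CellTiter-Glo, 30 min RT, luminescence.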

[11] = HepG2 viability counterscreen (readout 1: protease activity) against the NCATS DSHEA and TCM libraries (AID 1794841);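 further: cells exposed to compounds for about 24 h before the protease read; 0% is about no effect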
Summary of the method: as §1

[12] = target: Cytochrome P450 3A4 (Homo sapiens) (UniProt P08684); test: qHTS for inhibitors of CYP3A4 against the NCATS DSHEA and TCM libraries (AID 1919971); further: potency means the concentration at half of the fitted maximal effect;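 on activity change, negative = inhibition: on the % scale 0 is the no-effect control and ±100 the full control effect; inhibition lowers luminescence from luciferin made by CYP3A4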
Summary of the method: (§2)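 Each CYP isoform and its pro-luciferin substrate, at isoform-specific final concentrations, were preincubated 15 min at RT with substances. NADPH regeneration solution (1x) started a 30-45 min reaction, and P450-Glo luminescence was read.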

[13] = target: Cytochrome P450 2D6 (Homo sapiens) (UniProt P10635); test: qHTS for inhibitors of CYP2D6 against the NCATS DSHEA and TCM libraries (AID 1919972); further: on the % scale 0 is the no-effect control and ±100 the full control effect
Summary of the method: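 CYP2D6 enzyme with pro-luciferin substrate in manufacturer buffer (typically 100 mM KPO4), preincubated 15 min RT with substances (most at 19.5 nM upward); NADPH regeneration system (1x) started 30–45 min RT reaction; P450-Glo luminescence read after 30 min; quinidine as intraplate control.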

[14] = target: Cytochrome P450 2C19 (Homo sapiens) (UniProt P33261); test: qHTS for inhibitors of CYP2C19 against the NCATS DSHEA and TCM libraries (AID 1919974);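 further: luminescence from luciferin released by CYP2C19 oxidation of a pro-luciferin substrate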; further: potency means the concentration at half of the fitted maximal effect
Summary of the method: as §2

[15] = KB-3-1 P-gp reporter qHTS against the NCATS DSHEA and TCM libraries (AID 1919975); further: 0% is about no effect
Summary of the method: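 CellTiter-Glo luminescence viability readout; KB-3-1 parental cells, 500/well, attached ~4 h, then compound for ~72 h, 37C, 5% CO2. Bortezomib intraplate control.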

[16] = Dual reporter qHTS for agonist of Pregnane X Receptor (hPXR) against the NCATS DSHEA and TCM libraries: Fluorescence readout (AID 1920058); further: 0% is about no effect
Summary of the method: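 Viability readout (CellTiter-Fluor, 405/540 nm, 1 h) from agonist-mode PXR dual reporter in hPXR-Luc HepG2 cells. Substances ~24 h, 37 °C, 5% CO2; rifampicin reference, tetraoctyl ammonium bromide cytotoxic control.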

[17] = target: Nuclear receptor subfamily 1 group I member 2 (Homo sapiens) (UniProt O75469); test: Dual reporter qHTS for antagonist of Pregnane X Receptor (hPXR) against the NCATS DSHEA and TCM libraries: Luminescence Readout (AID 1920060);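 further: HepG2 cells carrying hPXR luciferase reporter stimulated with rifampicin at 2 µM; 0% is about no effect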
Summary of the method: (§3)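 Antagonist mode: rifampicin 2 uM final co-added with compounds to hPXR-LucHepG2 cells for 24 h at 37C. Viability by CellTiter-Fluor, Ex/Em 405/540 nm, 1 h; reporter by ONE-Glo luminescence.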

[18] = Dual reporter qHTS for antagonist of Pregnane X Receptor (hPXR) against the NCATS DSHEA and TCM libraries: Fluorescence Readout (AID 1920061); further: 0% is about no effect
Summary of the method: as §3

[19] = target: Nuclear receptor subfamily 1 group I member 2 (Homo sapiens) (UniProt O75469); test: Dual reporter qHTS for agonist of Pregnane X Receptor (hPXR) against the NCATS DSHEA and TCM libraries: Luminescence readout (AID 1920059); further: 0% is about no effect
Summary of the method: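 hPXR-LucHepG2 cells in phenol red-free DMEM with 5% charcoal-stripped FBS, 2000 cells/well, attached 5 h, then exposed 24 h at 37C to compounds; rifampicin as positive agonist control (2.8 nM–92 uM). Luciferase luminescence read.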

[20] = qHTS Counterscreen for compound interference against the NCATS DSHEA and TCM libraries (AID 1919978); conditions: firefly luciferase detection reagent interference, luminescence;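 further: compounds preincubated with 1 µM D-luciferin or buffer before detection reagent; % of control where 0% means no effect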
Summary of the method: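 Luminescence counterscreen for detection-kit interference: compounds at 19.5 nM–39.8 uM final, 15 min RT with 1 uM D-luciferin or buffer only; detection reagent added, 30 min RT, then read.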

Sequence of Nuclear receptor subfamily 1 group I member 2 (Homo sapiens) (O75469 whole entry, looked up): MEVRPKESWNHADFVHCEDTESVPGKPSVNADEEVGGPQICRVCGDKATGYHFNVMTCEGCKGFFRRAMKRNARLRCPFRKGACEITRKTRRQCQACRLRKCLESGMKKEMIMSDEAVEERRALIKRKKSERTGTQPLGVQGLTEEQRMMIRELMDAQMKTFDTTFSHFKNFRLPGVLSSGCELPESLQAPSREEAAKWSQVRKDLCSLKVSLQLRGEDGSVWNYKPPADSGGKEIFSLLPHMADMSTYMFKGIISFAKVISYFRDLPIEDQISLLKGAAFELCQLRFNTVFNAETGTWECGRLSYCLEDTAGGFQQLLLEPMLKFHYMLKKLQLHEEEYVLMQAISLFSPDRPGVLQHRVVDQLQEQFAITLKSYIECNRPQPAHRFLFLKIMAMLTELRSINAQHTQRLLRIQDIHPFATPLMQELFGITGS
Sequence of Nuclear receptor subfamily 1 group I member 3 (Homo sapiens) (Q14994 whole entry, looked up): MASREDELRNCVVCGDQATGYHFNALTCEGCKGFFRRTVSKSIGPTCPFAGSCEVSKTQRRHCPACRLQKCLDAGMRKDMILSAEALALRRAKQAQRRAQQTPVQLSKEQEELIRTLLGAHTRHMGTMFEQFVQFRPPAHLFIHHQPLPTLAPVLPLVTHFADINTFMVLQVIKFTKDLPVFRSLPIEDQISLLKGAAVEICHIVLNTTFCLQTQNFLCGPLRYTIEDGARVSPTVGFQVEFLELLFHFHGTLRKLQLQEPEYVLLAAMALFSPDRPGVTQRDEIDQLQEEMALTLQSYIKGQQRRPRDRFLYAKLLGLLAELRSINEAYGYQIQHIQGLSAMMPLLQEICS
Sequence of Cytochrome P450 2C19 (Homo sapiens) (P33261 whole entry, looked up): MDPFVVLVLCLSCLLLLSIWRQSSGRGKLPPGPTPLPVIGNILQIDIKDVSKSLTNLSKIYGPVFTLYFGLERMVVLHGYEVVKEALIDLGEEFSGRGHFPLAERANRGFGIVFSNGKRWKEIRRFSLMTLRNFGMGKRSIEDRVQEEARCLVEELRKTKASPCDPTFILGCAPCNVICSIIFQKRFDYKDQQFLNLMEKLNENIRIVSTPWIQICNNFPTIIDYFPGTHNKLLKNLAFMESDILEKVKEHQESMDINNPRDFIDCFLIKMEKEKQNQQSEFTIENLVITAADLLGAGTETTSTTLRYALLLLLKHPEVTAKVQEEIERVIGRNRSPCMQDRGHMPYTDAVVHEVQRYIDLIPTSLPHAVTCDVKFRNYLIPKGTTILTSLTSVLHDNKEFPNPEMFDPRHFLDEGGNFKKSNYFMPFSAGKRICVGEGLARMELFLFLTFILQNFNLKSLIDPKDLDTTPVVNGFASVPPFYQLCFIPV
Sequence of Ubiquitin carboxyl-terminal hydrolase 1 (Homo sapiens) (O94782 whole entry, looked up): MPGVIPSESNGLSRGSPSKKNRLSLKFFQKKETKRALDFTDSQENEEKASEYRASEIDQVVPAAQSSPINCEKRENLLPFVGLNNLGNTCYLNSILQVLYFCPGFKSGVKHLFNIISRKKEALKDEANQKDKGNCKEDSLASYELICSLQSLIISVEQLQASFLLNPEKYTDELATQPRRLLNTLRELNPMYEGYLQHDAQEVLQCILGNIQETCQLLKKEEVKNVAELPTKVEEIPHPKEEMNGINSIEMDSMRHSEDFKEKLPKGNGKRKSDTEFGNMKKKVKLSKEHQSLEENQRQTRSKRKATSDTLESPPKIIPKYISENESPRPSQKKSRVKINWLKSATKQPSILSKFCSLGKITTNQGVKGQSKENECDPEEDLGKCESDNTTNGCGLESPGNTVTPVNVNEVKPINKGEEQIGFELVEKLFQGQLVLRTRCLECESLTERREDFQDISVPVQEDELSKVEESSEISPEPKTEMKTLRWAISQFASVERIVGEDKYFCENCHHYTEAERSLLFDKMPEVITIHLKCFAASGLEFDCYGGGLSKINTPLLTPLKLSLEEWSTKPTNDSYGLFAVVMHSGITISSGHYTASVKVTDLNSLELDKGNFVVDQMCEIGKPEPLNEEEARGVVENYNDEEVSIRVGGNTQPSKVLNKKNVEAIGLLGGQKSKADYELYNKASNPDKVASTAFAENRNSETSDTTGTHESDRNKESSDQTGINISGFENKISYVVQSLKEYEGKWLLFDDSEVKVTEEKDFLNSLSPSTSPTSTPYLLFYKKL
Sequence of Cytochrome P450 3A4 (Homo sapiens) (P08684 whole entry, looked up, canonical isoform): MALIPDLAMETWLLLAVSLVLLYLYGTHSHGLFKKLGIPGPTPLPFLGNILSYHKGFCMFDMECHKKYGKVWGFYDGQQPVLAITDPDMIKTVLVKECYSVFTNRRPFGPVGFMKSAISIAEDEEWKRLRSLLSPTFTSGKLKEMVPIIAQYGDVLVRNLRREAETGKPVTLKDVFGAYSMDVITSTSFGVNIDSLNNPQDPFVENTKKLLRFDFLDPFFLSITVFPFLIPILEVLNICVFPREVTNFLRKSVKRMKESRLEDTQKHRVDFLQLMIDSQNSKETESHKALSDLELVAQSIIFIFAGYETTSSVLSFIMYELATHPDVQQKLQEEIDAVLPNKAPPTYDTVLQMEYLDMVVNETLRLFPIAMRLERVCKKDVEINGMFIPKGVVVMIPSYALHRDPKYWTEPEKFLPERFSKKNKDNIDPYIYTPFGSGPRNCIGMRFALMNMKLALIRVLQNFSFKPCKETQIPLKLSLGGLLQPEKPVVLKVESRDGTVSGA
Sequence of Cytochrome P450 2D6 (Homo sapiens) (P10635 whole entry, looked up): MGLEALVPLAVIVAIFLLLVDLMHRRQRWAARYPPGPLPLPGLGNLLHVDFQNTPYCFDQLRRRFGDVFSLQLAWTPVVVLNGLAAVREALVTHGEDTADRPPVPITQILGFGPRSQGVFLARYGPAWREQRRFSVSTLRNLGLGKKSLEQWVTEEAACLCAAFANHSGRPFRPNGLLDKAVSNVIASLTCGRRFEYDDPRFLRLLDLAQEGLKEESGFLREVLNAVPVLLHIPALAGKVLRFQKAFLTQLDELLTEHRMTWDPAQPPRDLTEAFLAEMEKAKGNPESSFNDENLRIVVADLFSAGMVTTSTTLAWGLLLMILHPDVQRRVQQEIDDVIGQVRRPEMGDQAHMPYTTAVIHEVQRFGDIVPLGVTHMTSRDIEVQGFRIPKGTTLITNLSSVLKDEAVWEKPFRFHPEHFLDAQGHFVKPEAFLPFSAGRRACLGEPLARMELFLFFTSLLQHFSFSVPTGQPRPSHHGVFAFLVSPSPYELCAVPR
Sequence of Glucocorticoid receptor (Homo sapiens) (P04150 whole entry, looked up, the tested form may be a part): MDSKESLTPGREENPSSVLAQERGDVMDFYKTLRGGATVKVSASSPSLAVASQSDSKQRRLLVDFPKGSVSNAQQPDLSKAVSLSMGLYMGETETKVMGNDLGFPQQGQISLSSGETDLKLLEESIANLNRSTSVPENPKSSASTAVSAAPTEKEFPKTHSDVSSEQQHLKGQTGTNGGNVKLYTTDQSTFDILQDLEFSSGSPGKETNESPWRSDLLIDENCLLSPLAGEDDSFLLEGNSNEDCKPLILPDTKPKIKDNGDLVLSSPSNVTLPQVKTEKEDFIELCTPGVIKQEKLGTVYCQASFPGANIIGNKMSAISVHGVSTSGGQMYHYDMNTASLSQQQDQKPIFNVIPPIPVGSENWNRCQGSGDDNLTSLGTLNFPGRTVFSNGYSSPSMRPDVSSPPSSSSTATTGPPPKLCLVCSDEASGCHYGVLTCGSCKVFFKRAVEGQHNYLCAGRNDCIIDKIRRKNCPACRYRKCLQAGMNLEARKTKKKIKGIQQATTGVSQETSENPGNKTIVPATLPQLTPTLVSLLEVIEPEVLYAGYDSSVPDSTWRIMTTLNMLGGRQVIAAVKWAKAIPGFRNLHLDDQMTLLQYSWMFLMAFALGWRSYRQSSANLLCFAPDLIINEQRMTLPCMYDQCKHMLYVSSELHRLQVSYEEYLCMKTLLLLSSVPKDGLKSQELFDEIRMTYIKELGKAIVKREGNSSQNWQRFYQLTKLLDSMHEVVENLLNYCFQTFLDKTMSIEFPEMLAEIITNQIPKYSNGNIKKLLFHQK
Sequence of Dual specificity protein kinase CLK4 (Homo sapiens) (Q9HAZ1 whole entry, looked up): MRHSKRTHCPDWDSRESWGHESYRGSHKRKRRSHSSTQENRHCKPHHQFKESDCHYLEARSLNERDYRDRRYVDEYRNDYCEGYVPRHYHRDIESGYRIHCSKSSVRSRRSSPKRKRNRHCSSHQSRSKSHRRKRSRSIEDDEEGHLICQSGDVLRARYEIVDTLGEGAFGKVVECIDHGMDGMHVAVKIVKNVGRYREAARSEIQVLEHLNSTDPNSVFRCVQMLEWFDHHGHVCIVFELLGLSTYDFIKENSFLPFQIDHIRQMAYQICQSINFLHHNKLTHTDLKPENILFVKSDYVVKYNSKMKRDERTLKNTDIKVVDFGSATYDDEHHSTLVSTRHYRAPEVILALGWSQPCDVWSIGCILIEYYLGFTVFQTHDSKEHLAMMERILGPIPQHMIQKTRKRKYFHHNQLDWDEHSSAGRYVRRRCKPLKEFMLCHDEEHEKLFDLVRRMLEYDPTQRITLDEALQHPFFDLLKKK

COc1cccc(-c2nc(N(C)C)c3ccccc3n2)c1
inactive: Potency [1] > 46 µM | Potency [2] > 46 µM | Potency [3]
active: Potency [4] 7.08 µM

CN(C)c1nc(-c2cccc(C#N)c2)nc2ccccc12
inactive: outcome [5] | Potency [2] > 46 µM | Potency [6]
active: Potency [4] 15.8 µM

Cc1nc2cnc(N3CCN(C)CC3)nc2n(CCc2ccccc2)c1=O
inactive: outcome [5] | Potency [1] > 9.22 µM | Potency [2] > 46 µM | Potency [3] | Potency [4] | Potency [6]

COc1ccc2[nH]cc(CCNc3nc(-c4ccccc4OC)nc4ccccc34)c2c1
inactive: outcome [5] | Potency [1] > 46 µM | Potency [2] > 46 µM | Potency [3] | Potency [6]
active: Potency [4] 35.5 µM

CN(C)c1ccc(-c2nccc(NCc3cccs3)n2)cc1
active: Potency [4] 5.62 µM
inactive: outcome [5] | Potency [2] > 46 µM | Potency [3] | Potency [6]

Cn1cc(-c2nc3cnc(N4CCNCC4)nc3n(C3CC3)c2=O)c2ccccc21
inactive: Potency [1] > 9.22 µM | Potency [2] > 46 µM | Potency [4] | Potency [6]

COc1cccc(-c2ccc3ncnc(N4CCNCC4)c3c2)c1
active: Potency [4] 2 µM
inactive: Potency [2] > 46 µM | Potency [3] | Potency [6]

COCCn1c(=O)c(CCc2ccccc2)nc2cnc(N(C)C)nc21
inactive: outcome [5] | Potency [1] > 9.22 µM | Potency [2] > 46 µM | Potency [4] | Potency [6]

O=c1c(CCc2ccccc2)nc2cnc(Nc3ccccc3)nc2n1C[C@H]1CCCO1
inactive: outcome [5] | Potency [1] > 9.22 µM | Potency [3] | Potency [4] | Potency [6]

CN1CCN(c2ncc3nc(CCc4ccccc4)c(=O)n(CCc4ccccc4)c3n2)CC1
inactive: outcome [5] | Potency [2] > 46 µM | Potency [3] | Potency [4] | Potency [6]

COCCn1c(=O)c(-c2cccs2)nc2cnc(N3CCNCC3)nc21
inactive: Potency [2] > 46 µM | Potency [3] | Potency [4] | Potency [6]

COc1ccc2[nH]cc(CCNc3ncncc3-c3cccc(C#N)c3)c2c1
inactive: outcome [5] | Potency [1] > 46 µM | Potency [2] > 46 µM | Potency [3] | Potency [6]
active: Potency [4] 25.1 µM

CN(C)C(=O)c1ccc(-c2nc(N3CCOCC3)c3ccccc3n2)cc1
inactive: outcome [5] | Potency [1] > 46 µM | Potency [2] > 46 µM | Potency [3] | Potency [4] | Potency [6]

COc1ccc2[nH]cc(CCNc3cc(-c4ccccc4OC)ncn3)c2c1
active: Potency [4] 25.1 µM
inactive: outcome [5] | Potency [1] > 46 µM | Potency [2] > 46 µM | Potency [3] | Potency [6]

CC1=CC[C@H](C(C)C)C=C1
inactive: outcome [7] | outcome [8] | Potency [9] | outcome [10] | outcome [11] | Potency [13] | outcome [15] | outcome [16] | outcome [17] | outcome [18]
active: Potency [12] 35.5 µM | Potency [14] 39.8 µM

C[C@@H]1O[C@@H](OC[C@H]2OC(Oc3c(-c4ccc(O)c(O)c4)oc4cc(O)cc(O)c4c3=O)[C@H](O)[C@@H](O)[C@@H]2O)[C@H](O)[C@H](O)[C@H]1O (some centres not stated)
inactive: outcome [7] | outcome [8] | Potency [9] | outcome [10] | outcome [11] | Potency [12] | Potency [13] | Potency [14] | outcome [15] | outcome [16] | Potency [19] | outcome [17]

O=C(/C=C/c1ccc(O)c(O)c1)O[C@@H]1CC(C(=O)O)=C[C@@H](O)[C@H]1O
inactive: outcome [7] | outcome [8] | Potency [9] | outcome [10] | outcome [11] | Potency [12] | Potency [13] | Potency [14] | outcome [15] | max response [20] 4.08% | outcome [16] | Potency [19] | outcome [17] | outcome [18]

Cc1ncc(COP(=O)(O)O)c(C)c1O
inactive: outcome [5] | Potency [1] > 46 µM | Potency [2] > 9.22 µM | activity change, negative = inhibition [3] 4.19% [at 11.4 µM] | outcome [7] | outcome [8] | Potency [9] | outcome [11] | Potency [12] | Potency [13] | outcome [15] | Potency [19] | outcome [17] | outcome [18]
active: Potency [14] 7.08 µM

C=C1C[C@]23CC[C@H]4[C@@](C)(CCC[C@@]4(C)C(=O)O)[C@@H]2CC[C@@]1(O[C@@H]1O[C@H](CO)[C@@H](O)[C@H](O)[C@H]1O[C@@H]1O[C@H](CO)[C@@H](O)[C@H](O)[C@H]1O)C3
inactive: outcome [7] | outcome [8] | Potency [9] | outcome [10] | outcome [11] | Potency [12] | Potency [13] | Potency [14] | outcome [15] | Potency [19] | outcome [17] | outcome [18]

CC/C=C\C/C=C\C/C=C\C/C=C\CCCCC(=O)O
inactive: viability change, negative = cytotoxic [7] -11.8% [at 5 µM] | activity change, negative = cytotoxicity [8] -13.9% [at 5 µM] | activation [9] -23.1% [at 5 µM] | activity change, negative = cytotoxic [10] -8.49% [at 3.42 µM] | activity change, negative = inhibition [11] -7.13% [at 3.42 µM] | activity change, negative = inhibition [12] 5.33% [at 4.27 µM] | activity change, negative = inhibition [13] -5.86% [at 4.27 µM] | activity change, negative = inhibition [14] 43.3% [at 4.27 µM] | activity change, negative = inhibition [15] -9.13% [at 3.26 µM] | max response [20] -1.09% | activation [16] -3.85% [at 5 µM] | activation [19] -9.78% [at 5 µM] | activity change, negative = inhibition [17] -24.2% [at 5 µM] | activity change, negative = inhibition [18] -0.29% [at 5 µM]

CC(C)=CCCC(C)(OC1OC(COC2OC(CO)C(O)C2O)C(O)C(O)C1O)C1CCC2(C)C1C(O)CC1C3(C)CCC(OC4OC(CO)C(O)C(O)C4OC4OC(CO)C(O)C(O)C4O)C(C)(C)C3CCC12C (configuration not stated)
inactive: outcome [7] | outcome [8] | Potency [9] | outcome [10] | outcome [11] | Potency [12] | Potency [13] | Potency [14] | outcome [15] | max response [20] 2.08% | Potency [19] | outcome [17] | outcome [18]
